A short description of experiment [1]: Quantitative high throughput screen for delayed death inhibitors of the malarial parasite plastid, 48 hour incubation (AID 488752). Further: on the % scale 0 is the no-effect control and ±100 the full control effect; nearly all actives have a fitted effect of over 65% in size. The gist of the method:
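One parasite generation (48 h, 37 C, 5% CO2) of luciferase-reporter P. falciparum in erythrocytes is run with test compound; decreased luminescence indicates inhibited growth.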

Experiment [2] addresses Thioredoxin reductase 1, cytoplasmic (Rattus norvegicus) (UniProt O89049). Put plainly: qHTS Assay for Substrates of Mammalian Selenoprotein Thioredoxin Reductase 1 (TrxR1) (AID 488772).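 Further: NADPH fluorescence in the first read after selenite addition and not the 8 min delta; series mostly up to about 57 µM; 0% is about no effect; a drop in NADPH fluorescence below the no-compound background marks a TrxR1 substrate.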 The gist of the method:
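Quantitative HTS in Tris-HCl buffer at pH 7.5 with EDTA and Tween-20, using rat TrxR1, 400 uM NADPH and 400 uM selenite (final). A fall in initial NADPH fluorescence relative to background marked substrate behaviour.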

Experiment [3] concerns the target Flap endonuclease 1 (Homo sapiens) (UniProt P39748). Put plainly: qHTS Validation Assay for the Inhibitors of Human Flap endonuclease 1 (FEN1) (AID 488816). Further: on the % scale 0 is the no-effect control and ±100 the full control effect. The gist of the method: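 Human FEN1 (10 nM) preincubated 15 min at room temperature with compounds, then flap DNA substrate added at 50 nM final. Fluorescence read at 0 and 15 min; concentration-response fitted with four-parameter Hill equation.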

Experiment [4] addresses M-phase phosphoprotein 8 (Homo sapiens) (UniProt Q99549). Briefly: qHTS Validation Assay for Inhibitors for MPP8 Chromodomain Interactions with Methylated Histone Tails (AID 488949).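 Further: 50 nM MPP8 with 50 nM peptide preformed then compounds added for 30 min; AlphaScreen signal from MPP8 chromodomain bound to biotinylated H3K9me3 peptide; top concentration of the series differs between compounds; on the % scale 0 is the no-effect control and ±100 the full control effect; nearly all actives have a fitted effect of over 55% in size.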 The procedure, abridged: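 50 nM MPP8 + 50 nM b-H3K9me3 peptide, PBS pH 7.4/0.01% Tween-20, 30 min RT; + cpd 30 min RT; + AlphaScreen donor/Ni-chelate acceptor beads 10 ug/mL final, 30 min dark; luminescence read.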
In general terms: Quantitative high-throughput screening tests each substance at several concentrations.

In experiment [5] the target is Chromobox protein homolog 1 (Homo sapiens) (UniProt P83916). Briefly: qHTS Validation Assay for Inhibitors of HP1-beta Chromodomain Interactions with Methylated Histone Tails (AID 488953). Further: nearly all actives have a fitted effect of over 50% in size. Further: potency means the concentration at half of the fitted maximal effect. The gist of the method: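 Measured as loss of AlphaScreen luminescence from streptavidin donor and nickel acceptor beads (10 ug/mL final) bridging HP1-beta and biotin-H3(1-18)K9me3, each 50 nM. Compounds met the preassembled complex for 30 min at RT.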

The target in experiment [6] is Methanococcus maripaludis chaperonin (MmCpn) (UniProt Q6LX38). Briefly: High-Throughput Screening for Modulators of Cytosolic Chaperonin Activity: MmCpn Primary Screen (AID 488978).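 Further: 50 nM MmCpn enzyme hydrolysing 30 µM ATP at 37 °C; 0% is about no effect.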 The gist of the method:
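Steps: chaperonin 50 nM final; add compound, 5 min RT; start with ATP, 30 uM final; hold 10 min at 37C; add ADP Transcreener HTRF reagent, 5 min; read ex 320, em 590 and 665 nm.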

For experiment [7], the target named is Transient receptor potential cation channel subfamily V member 1 (Homo sapiens) (UniProt Q8NER1). Put plainly: HTS Assay for Compounds that Act as Enhancers of the Vanilloid Receptor 1 (AID 488979). Further: 0% is about no effect. The gist of the method:
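TRPV1 cells loaded with Fluo-8 calcium dye; compound added and Ca2+ signal (ex 480/em 520 nm) followed 3 min, then capsaicin at EC20 added and read 2 more min to detect enhancement.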

For experiment [8], the target named is Thyrotropin receptor (Homo sapiens) (UniProt P16473). Briefly: qHTS Assay for Antagonists of the Thyroid Stimulating Hormone Receptor (AID 488980). Further: series mostly up to about 58 µM; 0% is about no effect. The gist of the method: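 Readout is cAMP by HTRF competition between cellular cAMP and cAMP-d2 for a cryptate-labelled antibody. Antagonism was assessed in TSHR-transfected HEK293 cells stimulated with 4 nM TSH (EC80, final) in the presence of RO 20-1724.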

Experiment [9] deals with D(1A) dopamine receptor (Homo sapiens) (UniProt P21728). Put plainly: HTS Assay for Allosteric Agonists of the Human D1 Dopamine Receptor: Primary Screen for Agonists (AID 488981). Further: 0% is about no effect. The gist of the method:
(§1)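 Tetracycline-induced HEK293 Trex D1 cells with forced coupling to calcium, loaded with no-wash calcium dye; kinetic fluorescence read 180 s after compound addition for agonism, then a further 180 s after an EC20 dopamine challenge for potentiation.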

The target is the same in experiment [10]. Briefly: HTS Assay for Allosteric Agonists of the Human D1 Dopamine Receptor: Primary Screen for Potentiators (AID 488982). Further: 0% is about no effect. The gist of the method:
as §1

For experiment [11] the target is unchanged. Briefly: HTS Assay for Allosteric Agonists of the Human D1 Dopamine Receptor: Primary Screen for Antagonists (AID 488983).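 Further: calcium flux response to an EC80 dopamine challenge measured with no-wash dye; on the % scale 0 is the no-effect control and ±100 the full control effect; nearly all actives have a fitted effect of over 65% in size.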 The gist of the method:
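Screening of inducible HEK293 T-REx D1 cells: compound first, EC80 dopamine 180 s later, each phase read kinetically for calcium over 180 s.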

The target in experiment [12] is ATPase family AAA domain-containing protein 5 (Homo sapiens) (UniProt Q96QE3). Briefly: Validation screen for small molecules that inhibit ELG1-dependent DNA repair in human embryonic kidney (HEK293T) cells expressing luciferase-tagged ELG1 (AID 493107).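 Further: cells co-treated with the DNA-damaging agent 5-fluorouridine alongside compound; series mostly up to about 46 µM; on the % scale 0 is the no-effect control and ±100 the full control effect; inhibitors lower the ELG1-luciferase luminescence signal; nearly all actives have a fitted effect of over 70% in size.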 The gist of the method: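 Quantitative HTS in HEK293T cells carrying luciferase-tagged ELG1, stimulated with 5-fluorouridine alongside compound for 16 hr. Loss of luciferase signal marks inhibition of ELG1 response.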

A short description of experiment [13]: Nrf2 qHTS screen for inhibitors: Validation (AID 493153; active means well fitted inhibition curve with a large enough effect in the main read-out, with a control signal flat, not every such curve was filed as active). The note with it: viability change: measured here: cytotoxicity max response. The gist of the method:
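Dose-response validation uses reporter A549 cells with firefly luciferase under an antioxidant response element. Compounds stay on cells 18-24 h at 37°C, and luminescence indicates Nrf2-driven transcription.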

The nature of experiment [14]: qHTS for Inhibitors of Cell Surface uPA Generation: Validation Assay (AID 493164).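 Further: RAW 264.7 macrophage cells exposed to compound for 18 h; 0% is about no effect.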 The gist of the method: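 RAW 264.7, 4000 cells/well, o/n plating; cpd 7-pt 1:5 dilution 2.45 nM–38.3 uM final; 18 h, 37 C/5% CO2; ATP-Lite, 5 s luminescence exposure.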
For experiment [15], the target named is Galactokinase (Homo sapiens) (UniProt P51570). Briefly: qHTS Validation Assay for Inhibitors of Human Galactokinase (GALK) (AID 493189). Further: 0% is about no effect. The procedure, abridged:
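5 nM GALK / 100 uM galactose / 35 uM ATP, 20 mM HEPES pH8.0, 5 mM MgCl2, 60 mM NaCl, 1 mM DTT, 0.01% BSA (final). RT 1 h; Kinase-Glo Plus luminescence.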

A short description of experiment [16]: Validation screen for small molecules that induce DNA re-replication in SW480 colon adenocarcinoma cells (AID 504364). Further: 0% is about no effect. The gist of the method:
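Cells are treated 48 hr with test compound, stained 40 min with Hoechst at 37 C, and scanned for nuclear fluorescence; compounds inducing re-replication increase nuclei with elevated intensity.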

The target in experiment [17] is Peptidyl-prolyl cis-trans isomerase NIMA-interacting 1 (Homo sapiens) (UniProt Q13526). Briefly: qHTS Validation Assay to Find Inhibitors of Pin1 (AID 504536; active means well fitted inhibition curve with a large enough effect in the polarisation, with a control signal flat, not every such curve was filed as active; the % refers to the polarisation;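 further: 0% = full Pin1 enzyme wells and -100% = no-enzyme wells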). The procedure, abridged:
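Fluorescence polarization competition: compounds (titration) displace HiFluor-488-labeled Pin1-1b peptide from Pin1 (0.3 uM final) in pH 7.5 HEPES buffer with DTT, 10 min at room temperature; %Activity normalized to no-enzyme wells, curves fitted.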

Experiment [18] deals with Phosphoglycerate kinase, glycosomal (Trypanosoma brucei brucei) (UniProt P07378). Put plainly: qHTS Validation Assay to Find Inhibitors of Phosphoglycerate Kinase (AID 504547).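 Further: control wells lack PGK and mark full inhibition.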 The procedure, abridged: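 PGK activity was coupled to GAPDH (100nM final), which generates the unstable substrate 1,3-bisphosphoglycerate in-well. Reactions ran 60 minutes at room temperature in 100mM TEA pH 7.6, 5mM MgCl2, 0.01% Tween-20, then Kinase-Glo Plus luminescence was read.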

Experiment [19] has as its target phosphoglycerate mutase (Leishmania major) (UniProt Q4Q090). Briefly: qHTS Validation Assay to Find Inhibitors of Phosphoglycerate Mutase (AID 504548). Further: series mostly up to about 58 µM; on the % scale 0 is the no-effect control and ±100 the full control effect. The gist of the method: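 Lm PGAM at 1.25 nM final with substrate in 100 mM TEA pH 7.6, 5 mM MgCl2, 0.01% Tween-20; 45 min at room temperature. Kinase-GloPlus added, 10 min, end-point luminescence read.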
The nature of experiment [20]: Validation screen for small molecules that induce genotoxicity in human embryonic kidney (HEK293T) cells expressing luciferase-tagged ELG1 (AID 493106). Further: 0% is about no effect. The gist of the method: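 Reporter-gene quantitative HTS in HEK293T cells carrying luciferase-tagged ELG1, whose level climbs under genotoxic stress. Compound exposure lasts 16 hr at 37 °C before luciferase detection.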

Inconclusive results are not listed. Activity calls are given as the source filed them. Unless noted, the call rests on the fitted dose curve; in most records, active means well fitted curve in the direction sought with a large enough effect; inconclusive means small, poorly fitted or top-dose-only effect, or another doubt; inactive means no such curve, though single readings can be large; an effect the other way counts as inactive or inconclusive.

Sequence of Chromobox protein homolog 1 (Homo sapiens) (P83916 whole entry, looked up): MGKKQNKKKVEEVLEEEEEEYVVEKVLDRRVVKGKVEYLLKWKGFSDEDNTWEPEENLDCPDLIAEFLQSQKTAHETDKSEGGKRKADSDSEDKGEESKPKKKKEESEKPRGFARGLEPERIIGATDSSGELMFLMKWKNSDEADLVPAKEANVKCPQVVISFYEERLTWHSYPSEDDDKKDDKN
Sequence of Transient receptor potential cation channel subfamily V member 1 (Homo sapiens) (Q8NER1 whole entry, looked up): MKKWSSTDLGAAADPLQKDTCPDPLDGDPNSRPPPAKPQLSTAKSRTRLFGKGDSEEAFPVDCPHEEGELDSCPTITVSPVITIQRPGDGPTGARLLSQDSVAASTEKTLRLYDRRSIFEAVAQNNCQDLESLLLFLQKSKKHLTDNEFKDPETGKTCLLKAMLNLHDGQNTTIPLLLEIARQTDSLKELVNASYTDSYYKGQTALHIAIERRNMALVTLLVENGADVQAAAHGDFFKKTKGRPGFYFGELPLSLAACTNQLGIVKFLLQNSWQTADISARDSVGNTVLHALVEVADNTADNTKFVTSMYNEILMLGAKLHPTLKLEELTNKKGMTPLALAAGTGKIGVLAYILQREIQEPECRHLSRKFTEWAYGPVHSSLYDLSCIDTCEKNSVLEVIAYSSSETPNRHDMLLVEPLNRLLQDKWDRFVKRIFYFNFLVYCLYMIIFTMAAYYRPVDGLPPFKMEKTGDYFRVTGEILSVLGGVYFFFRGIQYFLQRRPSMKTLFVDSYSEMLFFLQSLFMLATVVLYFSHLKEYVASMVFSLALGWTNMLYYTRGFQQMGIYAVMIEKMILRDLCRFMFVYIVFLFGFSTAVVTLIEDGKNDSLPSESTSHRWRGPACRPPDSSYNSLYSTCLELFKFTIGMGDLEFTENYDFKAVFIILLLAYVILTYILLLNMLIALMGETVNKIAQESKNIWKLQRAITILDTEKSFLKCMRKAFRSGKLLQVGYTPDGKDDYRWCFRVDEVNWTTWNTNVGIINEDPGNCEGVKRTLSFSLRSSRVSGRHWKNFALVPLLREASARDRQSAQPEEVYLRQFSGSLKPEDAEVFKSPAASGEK
Sequence of Flap endonuclease 1 (Homo sapiens) (P39748 whole entry, looked up): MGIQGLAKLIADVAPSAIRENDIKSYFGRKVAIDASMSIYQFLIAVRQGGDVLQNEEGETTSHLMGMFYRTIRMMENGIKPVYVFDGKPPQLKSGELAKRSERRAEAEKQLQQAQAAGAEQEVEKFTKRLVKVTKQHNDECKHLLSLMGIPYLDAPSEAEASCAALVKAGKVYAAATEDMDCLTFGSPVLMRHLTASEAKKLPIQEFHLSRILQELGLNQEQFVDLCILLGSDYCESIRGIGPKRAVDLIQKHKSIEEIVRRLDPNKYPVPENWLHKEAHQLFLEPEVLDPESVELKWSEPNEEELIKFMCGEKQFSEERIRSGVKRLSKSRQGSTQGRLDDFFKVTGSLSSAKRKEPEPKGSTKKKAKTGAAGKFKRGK
Sequence of Thioredoxin reductase 1, cytoplasmic (Rattus norvegicus) (O89049 whole entry, looked up): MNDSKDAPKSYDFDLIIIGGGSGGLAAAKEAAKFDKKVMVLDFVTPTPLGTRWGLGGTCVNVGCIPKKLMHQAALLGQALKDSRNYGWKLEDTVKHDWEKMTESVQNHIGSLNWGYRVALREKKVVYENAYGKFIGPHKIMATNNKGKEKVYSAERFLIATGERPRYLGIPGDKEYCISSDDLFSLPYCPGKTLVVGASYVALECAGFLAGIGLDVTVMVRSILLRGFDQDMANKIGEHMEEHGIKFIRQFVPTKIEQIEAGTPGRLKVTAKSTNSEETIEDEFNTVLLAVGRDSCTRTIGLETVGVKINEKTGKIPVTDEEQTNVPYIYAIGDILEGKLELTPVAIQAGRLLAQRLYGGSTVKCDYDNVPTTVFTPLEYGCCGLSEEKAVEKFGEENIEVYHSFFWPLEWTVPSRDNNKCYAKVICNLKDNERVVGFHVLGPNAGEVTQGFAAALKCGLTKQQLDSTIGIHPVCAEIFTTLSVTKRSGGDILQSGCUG
Sequence of M-phase phosphoprotein 8 (Homo sapiens) (Q99549 whole entry, looked up): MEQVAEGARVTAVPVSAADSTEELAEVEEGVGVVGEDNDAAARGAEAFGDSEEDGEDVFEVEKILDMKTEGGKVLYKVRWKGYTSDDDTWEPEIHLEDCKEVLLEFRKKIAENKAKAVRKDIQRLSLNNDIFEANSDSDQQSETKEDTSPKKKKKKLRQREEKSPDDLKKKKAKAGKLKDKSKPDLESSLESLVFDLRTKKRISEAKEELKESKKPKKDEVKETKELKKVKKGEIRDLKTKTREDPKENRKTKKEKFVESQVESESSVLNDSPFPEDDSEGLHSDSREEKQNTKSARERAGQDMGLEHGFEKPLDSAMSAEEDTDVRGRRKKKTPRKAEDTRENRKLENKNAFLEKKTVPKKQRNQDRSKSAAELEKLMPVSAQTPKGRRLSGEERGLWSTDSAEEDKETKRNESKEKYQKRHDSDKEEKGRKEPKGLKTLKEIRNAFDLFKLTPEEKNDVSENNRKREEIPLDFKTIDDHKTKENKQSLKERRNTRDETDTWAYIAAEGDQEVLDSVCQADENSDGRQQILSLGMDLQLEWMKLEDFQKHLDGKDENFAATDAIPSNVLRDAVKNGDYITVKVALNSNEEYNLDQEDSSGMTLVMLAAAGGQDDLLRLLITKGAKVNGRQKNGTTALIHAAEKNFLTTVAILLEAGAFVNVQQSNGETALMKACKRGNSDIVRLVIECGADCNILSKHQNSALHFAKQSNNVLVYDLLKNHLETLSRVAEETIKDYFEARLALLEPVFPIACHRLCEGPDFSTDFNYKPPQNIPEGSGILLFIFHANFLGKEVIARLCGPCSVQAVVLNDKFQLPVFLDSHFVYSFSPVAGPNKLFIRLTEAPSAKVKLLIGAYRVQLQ
Sequence of Methanococcus maripaludis chaperonin (MmCpn) (Q6LX38 1-543): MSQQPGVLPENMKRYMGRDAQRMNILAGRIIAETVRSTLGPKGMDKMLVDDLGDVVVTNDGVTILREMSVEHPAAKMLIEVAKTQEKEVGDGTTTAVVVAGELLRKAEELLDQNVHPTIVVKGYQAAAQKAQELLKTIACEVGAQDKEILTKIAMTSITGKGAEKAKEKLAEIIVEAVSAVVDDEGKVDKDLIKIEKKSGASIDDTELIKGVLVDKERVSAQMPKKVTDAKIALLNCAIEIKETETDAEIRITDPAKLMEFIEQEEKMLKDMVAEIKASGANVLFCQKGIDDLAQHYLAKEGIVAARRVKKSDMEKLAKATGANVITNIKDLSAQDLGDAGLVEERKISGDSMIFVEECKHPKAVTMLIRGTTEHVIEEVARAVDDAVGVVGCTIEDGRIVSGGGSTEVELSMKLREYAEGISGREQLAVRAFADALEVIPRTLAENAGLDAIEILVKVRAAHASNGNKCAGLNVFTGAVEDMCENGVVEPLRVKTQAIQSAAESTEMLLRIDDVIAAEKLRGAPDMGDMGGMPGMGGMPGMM
Sequence of D(1A) dopamine receptor (Homo sapiens) (P21728 whole entry, looked up): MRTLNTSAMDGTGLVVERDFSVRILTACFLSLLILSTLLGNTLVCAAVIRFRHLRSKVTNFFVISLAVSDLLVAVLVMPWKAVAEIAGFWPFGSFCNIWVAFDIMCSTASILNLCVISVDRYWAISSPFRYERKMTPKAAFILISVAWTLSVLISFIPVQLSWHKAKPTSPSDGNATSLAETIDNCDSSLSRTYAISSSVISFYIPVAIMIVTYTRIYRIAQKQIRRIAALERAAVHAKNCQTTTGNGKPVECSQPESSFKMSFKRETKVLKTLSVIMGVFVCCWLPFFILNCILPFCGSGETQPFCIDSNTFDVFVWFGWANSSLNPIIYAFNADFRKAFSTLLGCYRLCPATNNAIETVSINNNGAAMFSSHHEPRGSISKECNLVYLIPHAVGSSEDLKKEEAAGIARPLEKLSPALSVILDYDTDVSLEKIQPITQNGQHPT
Sequence of Galactokinase (Homo sapiens) (P51570 whole entry, looked up): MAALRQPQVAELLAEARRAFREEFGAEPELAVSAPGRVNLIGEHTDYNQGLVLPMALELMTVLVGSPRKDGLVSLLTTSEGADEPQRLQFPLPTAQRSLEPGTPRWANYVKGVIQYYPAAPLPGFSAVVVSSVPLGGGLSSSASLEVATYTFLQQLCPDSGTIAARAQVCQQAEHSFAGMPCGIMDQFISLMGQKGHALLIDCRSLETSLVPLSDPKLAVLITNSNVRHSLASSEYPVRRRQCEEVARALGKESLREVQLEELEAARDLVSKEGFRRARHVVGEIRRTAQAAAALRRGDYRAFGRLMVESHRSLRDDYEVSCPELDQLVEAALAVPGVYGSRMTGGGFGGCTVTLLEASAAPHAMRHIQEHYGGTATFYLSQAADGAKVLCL
Sequence of Thyrotropin receptor (Homo sapiens) (P16473 whole entry, looked up): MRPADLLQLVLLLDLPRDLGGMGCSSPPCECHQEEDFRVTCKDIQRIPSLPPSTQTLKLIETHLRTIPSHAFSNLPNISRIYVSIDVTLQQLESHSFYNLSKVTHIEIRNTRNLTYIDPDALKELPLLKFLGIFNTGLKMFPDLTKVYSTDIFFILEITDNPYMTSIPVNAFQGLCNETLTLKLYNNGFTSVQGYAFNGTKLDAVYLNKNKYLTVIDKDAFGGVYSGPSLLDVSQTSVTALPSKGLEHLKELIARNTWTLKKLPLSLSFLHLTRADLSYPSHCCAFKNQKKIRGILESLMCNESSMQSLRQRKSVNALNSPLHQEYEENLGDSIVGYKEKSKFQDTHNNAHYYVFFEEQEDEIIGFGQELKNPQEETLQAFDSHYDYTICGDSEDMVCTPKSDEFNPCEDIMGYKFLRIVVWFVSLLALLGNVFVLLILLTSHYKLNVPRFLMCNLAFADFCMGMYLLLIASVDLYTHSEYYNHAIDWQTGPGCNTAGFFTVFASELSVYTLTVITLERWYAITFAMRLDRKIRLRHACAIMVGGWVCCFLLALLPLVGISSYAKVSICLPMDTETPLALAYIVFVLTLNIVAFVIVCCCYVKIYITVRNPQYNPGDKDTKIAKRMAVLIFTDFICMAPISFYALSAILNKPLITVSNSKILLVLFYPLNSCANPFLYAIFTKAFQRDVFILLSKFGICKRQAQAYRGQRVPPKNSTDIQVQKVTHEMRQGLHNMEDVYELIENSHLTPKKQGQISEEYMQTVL

Take `O=C1NCC2(CCN(CCc3ccccc3)CC2)O1`: the outcome in experiment [1], in experiment [3], in experiment [6], in [7], in experiment [8] and in experiment [9] was inactive. Also, the outcome in [10], in experiment [12], in [13], in experiment [14], in experiment [15] and in experiment [16] was inactive. Also, the compound was called inactive in experiment [17], in experiment [18] and in experiment [19]. The Potency result in experiment [2], in experiment [4], in [5] and in experiment [11] was “inactive” in each case. In experiment [13], the viability change was 1.8%.

Turning to `O=c1cc(-c2ccc(O)cc2)oc2cc(O)cc(O)c12`, the Potency result in experiment [2], in [4], in [5] and in experiment [11] was “inactive” throughout. In addition, the compound was classed as inactive in experiment [3], in experiment [6], in experiment [7], in experiment [8], in experiment [9] and in experiment [10]. For the same compound, the result in experiment [13], in experiment [14], in experiment [15], in experiment [16], in experiment [17] and in experiment [18] was inactive. The viability change in [13] was -8.56%.

On to `Cc1cccc(C)c1OCC(C)N` (stereo unspecified), for which the compound was called inactive in experiment [1], in experiment [3], in experiment [6], in [7], in experiment [8] and in experiment [9]. For the same compound, the result in [10], in experiment [12], in experiment [13], in [14], in experiment [16] and in [17] was inactive. Besides, the compound was classed as inactive in [18] and in [19]. Moreover, the Potency result in experiment [2], in experiment [4], in experiment [5], in experiment [11] and in experiment [20] was “inactive” throughout. Besides, the viability change in experiment [13] is -6.18%.

Turning to `CCCCCN(C)CCC(O)(P(=O)(O)O)P(=O)(O)O`, the Potency entry in experiment [2], in experiment [4], in experiment [5], in experiment [11] and in [20] was “inactive” throughout. The outcome in experiment [3], in experiment [6], in experiment [9], in experiment [10], in experiment [12] and in experiment [13] was inactive. Further, the outcome in experiment [14], in experiment [17], in experiment [18] and in experiment [19] was inactive. Besides, in experiment [13], the viability change is -4.22%.

`O=C(O)CCc1nc(-c2ccccc2)c(-c2ccccc2)o1`: the compound was classed as inactive in [1], in experiment [6], in experiment [7], in experiment [8], in experiment [9] and in experiment [10]. Moreover, the compound was classed as inactive in experiment [12], in experiment [14], in [15], in experiment [16], in experiment [17] and in experiment [18]. Besides, the compound was classed as inactive in experiment [19]. In addition, the Potency result in experiment [2], in experiment [5], in [11] and in [20] was “inactive” in each case.

Turning to `COc1ccc(Cc2nccc3cc(OC)c(OC)cc23)cc1OC`, the Potency result in [2], in experiment [11] and in experiment [20] was “inactive” throughout. Moreover, the outcome in experiment [6], in experiment [9], in experiment [10], in experiment [12], in experiment [14] and in [17] was inactive. For the same compound, the compound was called inactive in experiment [18] and in experiment [19].

On to `CC1=C(/C=C/C(C)=C/C=C/C(C)=C/C(=O)Nc2ccc(O)cc2)C(C)(C)CCC1`, for which the compound was called inactive in experiment [3], in experiment [6], in experiment [8], in experiment [9], in experiment [14] and in [15]. Besides, the compound was called inactive in experiment [16], in experiment [17], in [18] and in experiment [19]. The Potency result in experiment [4] and in experiment [20] was “inactive” throughout. Also, the Potency in experiment [5] was 39.8 µM (active).

`CC(C)OC(=O)C(C)(C)Oc1ccc(C(=O)c2ccc(Cl)cc2)cc1`: the Potency entry in experiment [2], in [4], in [5], in [11] and in experiment [20] was “inactive” in each case. In addition, the call in experiment [3], in experiment [6], in [7], in experiment [8], in experiment [9] and in experiment [10] was inactive. Further, the compound was classed as inactive in experiment [13], in experiment [14], in experiment [15], in [16], in experiment [17] and in [18]. In experiment [19], the call was inactive. Further, in experiment [13], the viability change is 3.23%.

Turning to `CC(=O)N[C@@H](CS)C(=O)O`, the call in [1], in experiment [3], in experiment [6], in experiment [7], in experiment [8] and in experiment [9] was inactive. Besides, the compound was called inactive in [12], in [13], in experiment [14], in [15], in experiment [16] and in [17]. The compound was called inactive in [18] and in [19]. Moreover, the Potency entry in [2], in experiment [4], in experiment [5], in [11] and in [20] was “inactive” throughout. Moreover, the viability change in [13] came out at 13.1%.

For `CC(C)NCC(O)COc1cccc2[nH]ccc12` (stereo unspecified), the call in [1], in experiment [6], in experiment [7], in experiment [8], in experiment [9] and in [10] was inactive. Further, the compound was classed as inactive in experiment [12], in experiment [13], in experiment [14], in [15], in experiment [16] and in experiment [17]. The compound was classed as inactive in [18] and in experiment [19]. The Potency result in [2], in experiment [11] and in [20] was “inactive” in each case. Moreover, the viability change in experiment [13] was 3.18%.
